Source: PubChem
HTT aggregate: inhibitors of mutant huntingtin aggregate formation in PC12 cells; hit rate 1.1% among 220,000; PC12 HttQ103-GFP aggregates, Acumen cytometry, 40 h; Potency, µM (highest dose often 46.1 µM), for the others: top-dose activity change, negative = inhibition, actives largely listed as inhibitors; AID 1688; further: potency means the concentration at half of the fitted maximal effect; on the % scale 0 is the no-effect control and ±100 the full control effect; nearly all actives have a fitted effect of over 60% in size
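Compounds (qHTS titration) were added to PC12 cells expressing an ecdysone-driven HTT exon 1 Q103–GFP fusion after induction with 100 nM tebufenozide. Aggregate formation was measured as GFP objects in cell lysates.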
LMNA splice mod: changes lamin A minigene splicing in HeLa cells; HeLa LMNA splicing GFP/RFP minigene ratio, 48 h; Potency, µM (series often up to 46.1 µM), without a hit: top-dose ratio change, negative = inhibition, usual class: inhibitors; hit rate 0.01% among 200,000; AID 1487; active means well fitted inhibition curve with a large enough effect in the signal ratio, with a control signal flat, not every such curve was filed as active; inconclusive means small, poorly fitted or top-dose-only effect, or effect the other way, or a change in a side signal; the % refers to the signal ratio; further: potency means the concentration at half of the fitted maximal effect; on the % scale 0 is the no-effect control and ±100 the full control effect
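S3 HeLa stable clones carrying a lamin A-EGFP splicing minigene plus DsRed2 were seeded at 600 cells/well in Opti-MEM with 2% FBS, pin-dosed and incubated 48 h at 37°C. Acumen cytometry (488 nm) gave the GFP/RFP total-intensity ratio.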
HTT cytoprotect: Huntington cell model cytoprotection by ATP luminescence; PC12 HTT-Q103 induced, cytoprotection, ATP luminescence, 40 h; Potency, µM (series often up to 56.4 µM), without a hit: cytoprotection (ATP increase), most hits filed as activators; hit rate 0.14% among 230,000; AID 1471; further: potency means the concentration at half of the fitted maximal effect; % of control where 0% means no effect; nearly all actives have a fitted effect of over 45% in size
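PC12 cells stably carrying ecdysone-inducible Htt exon 1 (Q103)–GFP were induced with 100 nM tebufenozide (final) alongside library compounds in a dose series. Cytoprotection was scored as retained ATP by ATPlite luminescence.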
HPGD inh: blocks human HPGD enzyme activity | purified HPGD, NADH fluorescence kinetic, PGE2 substrate | Potency, µM, for the others: top-dose activity change, negative = inhibition, usual class: inhibitors | P15428 | hit rate 4.3% among 150,000; active means well fitted inhibition curve with a large enough effect, not every such curve was filed as active; inconclusive means small, poorly fitted or top-dose-only effect, or another doubt; inactive means no such curve, though single readings can be large or run the other way; further: potency means the concentration at half of the fitted maximal effect; on the % scale 0 is the no-effect control and ±100 the full control effect
Target sequence (P15428 whole entry, looked up): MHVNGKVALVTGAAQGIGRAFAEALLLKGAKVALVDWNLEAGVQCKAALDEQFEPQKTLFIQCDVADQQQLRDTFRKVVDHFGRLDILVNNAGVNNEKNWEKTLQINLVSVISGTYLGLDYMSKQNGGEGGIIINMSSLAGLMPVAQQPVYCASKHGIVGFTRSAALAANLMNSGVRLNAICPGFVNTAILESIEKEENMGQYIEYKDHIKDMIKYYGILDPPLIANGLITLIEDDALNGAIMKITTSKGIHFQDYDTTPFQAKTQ
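20 nM HPGD preincubated 15 min at room temperature with compound in 50 mM Tris-HCl pH 8, 0.01% Tween 20. Started with 1 mM NAD+ and 30 uM prostaglandin E2; NADH fluorescence (360/450 nm) read 5 times over 30-s intervals, last minus first.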
ALDH1A1 inh-1: inhibitors of human aldehyde dehydrogenase 1A1. P00352. Potency, µM (doses to about 75.3 µM), inactives show at the top dose activity, negative = inhibition, hits mostly inhibitors. Purified ALDH1A1, NADH fluorescence, propionaldehyde substrate. AID 1030. hit rate 7.3% among 220,000; active means well fitted inhibition curve with a large enough effect, not every such curve was filed as active; inconclusive means small, poorly fitted or top-dose-only effect, or another doubt; inactive means no such curve, though single readings can be large or run the other way;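 further: potency means the concentration at half of the fitted maximal effect; plate controls were no enzyme wells and a reference inhibitor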
Target sequence (P00352 whole entry, looked up): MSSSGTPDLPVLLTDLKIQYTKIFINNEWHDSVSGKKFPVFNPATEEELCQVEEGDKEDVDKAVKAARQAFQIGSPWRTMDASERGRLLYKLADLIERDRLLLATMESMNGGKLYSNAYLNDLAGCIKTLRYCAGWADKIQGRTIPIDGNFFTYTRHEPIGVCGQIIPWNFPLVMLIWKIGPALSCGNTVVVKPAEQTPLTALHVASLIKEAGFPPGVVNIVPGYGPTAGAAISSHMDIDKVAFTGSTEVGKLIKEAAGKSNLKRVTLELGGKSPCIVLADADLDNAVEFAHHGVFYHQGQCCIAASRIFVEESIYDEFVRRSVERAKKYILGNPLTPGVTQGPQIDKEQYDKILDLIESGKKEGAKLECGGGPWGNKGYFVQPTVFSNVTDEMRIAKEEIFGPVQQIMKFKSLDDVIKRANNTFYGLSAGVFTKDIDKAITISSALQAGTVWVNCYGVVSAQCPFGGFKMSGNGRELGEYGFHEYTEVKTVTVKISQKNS
KinaseGlo FLuc: Kinase-Glo luciferase inhibition (counter-screen). Q27757. Kinase-Glo luciferase, ATP luminescence, 8 min. Potency, µM (top dose mostly 38.3 µM), without a hit: at the top dose activity change, negative = inhibition, actives largely listed as inhibitors. hit rate 0.28% among 200,000. AID 1379; further: potency means the concentration at half of the fitted maximal effect; on the % scale 0 is the no-effect control and ±100 the full control effect; nearly all actives have a fitted effect of over 60% in size
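Inhibition of Kinase-Glo luciferase light generation was assessed at 10 uM ATP in pH 7.2 imidazole buffer, with luminescence measured after eight minutes at ambient temperature.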
ALDH1A1 inh-2: Inhibits human ALDH1A1, confirmation and counter-screen. shares compounds with ALDH1A1 inh-1. purified ALDH1A1, NADH fluorescence, propionaldehyde/NAD+. Potency, µM (top dose mostly 57.1 µM), for inactives: at the top dose activity change, negative = inhibition, usual class: inhibitors. hit rate 90% among 90. AID 493210; calls by dose curve
Starred values were filed as active, the others as inactive; ? = inconclusive; · = no result shown; [ ] = another dose, or the depositor's remark. This is a sample that favours compounds with a hit; in the whole collection about 9% have one here. Unless noted, the call rests on the fitted dose curve; in most records, active means well fitted curve in the direction sought with a large enough effect; inconclusive means small, poorly fitted or top-dose-only effect, or another doubt; inactive means no such curve, though single readings can be large; an effect the other way counts as inactive or inconclusive.

SMILES | HTT aggregate | LMNA splice mod | HTT cytoprotect | HPGD inh | ALDH1A1 inh-1 | KinaseGlo FLuc | ALDH1A1 inh-2
O=C1CCC(=O)N1CNc1cccnc1 | -6% | 18% | -22% | -3% | 12% | -2% | ·
CC1=NN(c2ccc(C(=O)OC(C)C)cc2)C(=O)/C1=C\C=C\c1ccco1 | 12% | -6% | -24%[10 µM] | -23% | ? | -14% | ·
CCOC(=O)C1=C(c2ccccc2)N=C2SCC(=O)N2C1c1ccc(OC)c(OC)c1 (configuration not stated) | 15% | -8% | -1% | -14% | 12% | -2% | ·
OC1(c2ccc3ccccc3c2)CCN(Cc2ccccc2)C1 (configuration not stated) | -8% | -1% | -12% | -8% | -3% | 0% | ·
CCN(CC)c1ccc(NC(=O)CN2CCN(c3ccccc3F)CC2)cc1 | 23% | 5% | 8% | -5% | -10% | 0% | ·
COc1ccc(S(=O)(=O)NCC2CCCN(C(=O)CC3CCCC3)C2)cc1 (configuration not stated) | 10%[9.22 µM] | 19%[46 µM] | 34%[10 µM] | · | 0.79µM* | -3% | 0.89µM*
N#CC1=C(N)N(c2ccccc2)C(c2cccc([N+](=O)[O-])c2)C1(C#N)C#N (configuration not stated) | ? | ? | -38% | ? | -14% | 1% | ·
O=C(Cc1ccc(F)cc1)Nc1cccc(-c2cn3c(n2)SCC3)c1 | -6% | ? | -33% | · | 0% | 10% | ·
O=C(CN1C(=O)C(=O)c2ccccc21)NCCc1ccccc1 | -23% | · | 6% | · | 0.089µM* | -1% | 0.063µM*
Clc1ccc(-c2cn3nc4c(nc3n2)CCCC4)cc1 | -7% | -3% | -62% | ? | ? | ? | ·
Cc1cccc(C(=O)C2CCOC(C)(C)C2)c1 (configuration not stated) | -9%[9.22 µM] | · | 7%[10 µM] | · | 22% | · | ·
CCC(Sc1nc2cc(OC)c(OC)cc2c(=O)n1Cc1ccco1)C(=O)NCCOC (configuration not stated) | 3% | -4% | -12% | -12% | 0.79µM* | 1% | 0.25µM*
O=C(Nc1sc2c(c1C(=O)O)CCCCC2)c1ccccc1 | 10%[9.22 µM] | · | -39%[10 µM] | · | ? | ? | ·
CCN(CC)C(=O)CSc1nc2ccccc2c(=O)n1CCC(=O)NCc1ccc(F)cc1 | -16% | -2% | 27%[10 µM] | ? | 1µM* | 2% | 2µM*
COc1ccc([N+](=O)[O-])cc1NC(=O)C(C)N1CCN(C(=O)c2ccco2)CC1 (configuration not stated) | 12% | · | 0%[10 µM] | · | 1.3µM* | 3% | 3.2µM*
CCOC(=O)N1CCN(Cc2nc3c(c(=O)n(C)c(=O)n3C)n2Cc2cccc(C)c2)CC1 | 4% | 3% | -27%[0.074 µM] | -13% | 0.079µM* | -2% | 0.063µM*
CCc1ccc(NC(=O)C(CC)Sc2nc3cc4c(cc3c(=O)n2Cc2ccco2)OCO4)cc1 (configuration not stated) | ? | 20% | -3%[10 µM] | -8% | 0.4µM* | -2% | 0.22µM*
CCOC(=O)N1CCN(Cc2nc3c(c(=O)n(C)c(=O)n3C)n2Cc2cccc3ccccc23)CC1 | -9% | ? | -15% | -6% | 0.1µM* | 15% | 0.04µM*
COc1cccc(NC(=O)CSc2nc3ccccc3cc2Cc2ccccc2)c1 | 2% | 4% | -10% | -15% | 6% | 0% | ·
CC(=O)N1C(=O)C2(C(C#N)=C(N)Oc3cc(C)oc(=O)c32)c2ccccc21 (configuration not stated) | 21% | -13% | 4%[0.074 µM] | 2% | 5% | 1% | ·
Cn1c(SCC(=O)Nc2ccc3c(c2)OCCO3)nnc1-c1ccco1 | 8% | -6% | 6%[10 µM] | · | 0.032µM* | · | 25µM*
Cc1ccc(Cn2nnc3c(=O)[nH]c(C4CCCN(S(=O)(=O)c5ccccc5)C4)nc32)cc1 (configuration not stated) | 16%[9.22 µM] | 9% | 18% | -14% | -9% | 0% | ·
C/C(=N\S(=O)(=O)c1ccc(C)cc1)NC(=S)Nc1ccc(C)cc1 | 2% | -5%[46 µM] | -19% | · | ? | 2% | ·
COc1ccc(S(=O)(=O)NCC2CCCN(C(=O)c3sccc3C)C2)cc1 (configuration not stated) | 4%[9.22 µM] | ? | 4%[10 µM] | · | 0.18µM* | 0% | 0.089µM*
COc1ccc(S(=O)(=O)NCC2CCCN(C(=O)c3ccccc3)C2)cc1 (configuration not stated) | 4%[9.22 µM] | · | -31%[10 µM] | · | 0.2µM* | 3% | 0.2µM*
SMILES | HTT aggregate | LMNA splice mod | HTT cytoprotect | HPGD inh | ALDH1A1 inh-1 | KinaseGlo FLuc | ALDH1A1 inh-2
CC(C)c1nc(N(C)S(C)(=O)=O)nc(-c2ccc(F)cc2)c1/C=C/C(O)CC(O)CC(=O)O (configuration not stated) | 1% | ? | -81% | -5% | 0.22µM* | -2% | 0.13µM*
O=C1O/C(=C/Br)CCC1c1cccc2ccccc12 (configuration not stated) | · | ? | · | 20µM* | 0.5µM* | -2% | 0.63µM*
O=C(CN1CCN(C2CCCCC2)CC1)Nc1ccccc1-c1ccccc1 | -13% | -7% | -13%[10 µM] | 0% | 6.3µM* | 5% | ?
CN1C(=O)C2(c3ccccc31)N(c1ccc(F)c(Cl)c1)C(=O)CS2(=O)=O (configuration not stated) | · | 6%[46 µM] | · | · | · | · | ·
O=C1C(=O)N(Cc2ccc(Cl)c(Cl)c2)c2ccccc21 | · | · | -52% | -27% | 0.05µM* | -2% | 0.079µM*
CC(C)Cn1c(-c2ccncc2)n[nH]c1=S | 16% | ? | ? | · | -6% | 0% | ·
CC(C)CC(=O)NC(=S)Nc1ccccn1 | 23% | -1% | 15% | -28% | 1% | -5% | ·
O=C(/C=C/c1ccco1)NCCCN1CCOCC1 | 1%[9.22 µM] | · | 16%[10 µM] | · | ? | -3% | ·
CCOc1ccc(NC(=O)CN2CCN(CC(=O)c3ccc(OCC)cc3)CC2)cc1 | -6% | 10% | -13% | -20% | 1.4µM* | -1% | 4.5µM*
CCN(CC)C(=O)CN1C(=O)C(=O)c2ccccc21 | 3%[9.22 µM] | 14%[46 µM] | -7%[10 µM] | · | 0.02µM* | 0% | 0.089µM*
O=C(CC(Nc1ccccc1Cl)C(=O)O)c1ccccc1 (configuration not stated) | 4%[9.22 µM] | · | -30% | · | 0.13µM* | -2% | -24%
CCNc1nc(-c2cc(C)n(Cc3ccco3)c2C)cs1 | 9% | · | 19% | · | ? | -6% | ·
O=C(CN(Cc1ccccc1)C(=O)c1cc2c(s1)CCC2)NCc1cccs1 | 12% | 1% | -12% | -1% | 0.45µM* | -2% | 0.071µM*
CN(C)Cc1c[nH]c2nc[nH]c(=O)c12 | · | · | 14%[10 µM] | -8% | -4%[13.5 µM] | -1%[7.66 µM] | ·
Cc1c(Cl)cccc1NC(CC(=O)c1ccccc1)C(=O)O (configuration not stated) | ? | ? | · | -16% | 0.32µM* | 0% | -21%
